# Results reported in PubChem BioAssay (NCI).
# Compounds without any hit were thinned out: in the full panel of roughly 83,000, 20% have a hit.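 Step 1: grow cells in 96-well plates. Step 2: add test compound at a single concentration. Step 3: incubate 48 h. Step 4: record percent growth.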 Values without a mark were called inactive. Calls of active or inactive are those of the source. How the source made its calls: active means growth percent below 10; inactive means the rest.
# How the values were obtained:
# Test in all cases: NCI-60 one-dose screen, 48 h (100 = growth as untreated, 0 = no growth, -100 = all killed)
# SK-MEL-2 melanoma = conditions: 10 µM unless noted
# EKVX NSCLC = conditions: 10 µM unless noted
# SN12C renal = conditions: 10 µM unless noted
# UO-31 renal = conditions: 10 µM unless noted
# TK-10 renal = conditions: 10 µM unless noted
# ACHN renal = conditions: 10 µM unless noted
# CAKI-1 renal = conditions: 10 µM
# CCRF-CEM leukemia = conditions: 10 µM unless noted
# MOLT-4 leukemia = conditions: 10 µM unless noted
# SR leukemia = conditions: 10 µM unless noted
# RPMI-8226 leukemia = conditions: 10 µM unless noted
# OVCAR-8 ovarian = conditions: 10 µM unless noted
# OVCAR-5 ovarian = conditions: 10 µM unless noted
# OVCAR-4 ovarian = conditions: 10 µM unless noted
# SK-OV-3 ovarian = conditions: 10 µM unless noted
# IGROV1 ovarian = conditions: 10 µM unless noted
# OVCAR-3 ovarian = conditions: 10 µM unless noted
# HS 578T breast = conditions: 10 µM unless noted
# NCI/ADR-RES ovarian = conditions: 10 µM unless noted
# A498 renal = conditions: 10 µM unless noted
Compound,growth (SK-MEL-2 melanoma) [%],growth (EKVX NSCLC) [%],growth (SN12C renal) [%],growth (UO-31 renal) [%],growth (TK-10 renal) [%],growth (ACHN renal) [%],growth (CAKI-1 renal) [%],growth (CCRF-CEM leukemia),growth (MOLT-4 leukemia),growth (SR leukemia) [%],growth (RPMI-8226 leukemia) [%],growth (OVCAR-8 ovarian) [%],growth (OVCAR-5 ovarian) [%],growth (OVCAR-4 ovarian) [%],growth (SK-OV-3 ovarian) [%],growth (IGROV1 ovarian) [%],growth (OVCAR-3 ovarian),growth (HS 578T breast) [%],growth (NCI/ADR-RES ovarian),growth (A498 renal)
C=C(C)[C@@H]1CC[C@]2(C(=O)ON)CC[C@]3(C)[C@H](CC[C@@H]4[C@@]5(C)C/C(=C/c6ccc(Br)cc6)C(=O)C(C)(C)[C@@H]5CC[C@]43C)[C@@H]12,88.8,60.5,71.5,63.7,105,76,50,67.8%,47.3%,76.2,62.2,68.7,86.5,75.5,98.6,90.4,78%,88.2,74.9%,–
COc1ccc(-c2cc(-c3cccc4ccccc34)n3c(n2)nc2ccccc23)cc1,79.1,74.9,36.9,29,43,19.7,21,9.05% (active),2.23% (active),–,32.7,42.1,81.1,64.8,58.4,48.7,–,55,54.2%,41.5%
Cn1c2ccc(Br)cc2c2c3c(c4c5cc(F)ccc5oc4c21)C(=O)N(O)C3=O,110,90.1,90.2,75.4,142,78,69.2,14.7%,43%,–,76.7,75.1,108,103,–,63.5,–,92.8,75.5%,94.2%
CC(=O)C1=NN(c2ccc(Cl)cc2)C(=O)CN1C,102,95.7,102,93,91.2,99.4,95.7,104%,107%,102,115,102,95,114,113,103,123%,107,105%,–
CCN1C(=O)N(CC)C2SC(N/N=C/c3ccc(OC)cc3)=NC21 (stereo unspecified),61.4,41.8,24.3,43.5,72.8,31.3,48.7,13.1%,10.1%,19.3,17.6,26,36.8,69.1,62.4,23.2,-13.1% (active),31.9,2.95% (active),–
CC1(C)CC[C@]2(C(=O)O)CC[C@]3(C)C(=CCC4[C@@]5(C)C[C@@H](O)[C@@H]6OC(c7ccccc7O)OC[C@@]6(C)C5CC[C@]43C)C2C1 (stereo partly specified),85.7,39.9,60.1,54.8,52.2,25.3,73.5,46.8%,39.2%,53.3,55.4,53.1,103,63.6,80,57.2,47.4%,80.6,34.6%,–
COc1ccc2c(c1)oc1c3[nH]c4ccccc4c3c3c(c21)C(=O)N(O)C3=O,70.8,92.5,40.5,22.4,119,11.5,19.6,6.73% (active),-2.02% (active),–,28,48.4,–,77.9,39.1,41.2,–,77.9,–,-1.48% (active)
O=C(COc1ccc(C2SCC(=O)N2c2ccc(F)cc2)cc1)c1ccccc1 (stereo unspecified),99.8,86.9,97.1,78.6,131,95.6,66,95.8%,92.5%,65.1,87.4,94.4,107,110,112,86.2,114%,96.7,94.2%,–
